# Where “and” joins values, the source holds several entries; their conditions need not be identical. Equal values may be shown once. Results filed as inconclusive are left out. Where a call stands in place of a potency, no number is given. Unmarked numbers belong to inactive results. Calls of active or inactive are those of the source. Calls come from the whole dose curve; as a rule, active = well fitted inhibition curve with a large enough effect; inconclusive = small, poorly fitted or top-dose-only effect; inactive = flat fitted curve, though single readings scatter.
# Key:
# P93_24 = experiment: qHTS profiling for inhibitors of Plasmodium falciparum proliferation (AID 504749); details: P. falciparum in erythrocytes, SYBR Green DNA, 72 h; series mostly up to 28.7 µM
# How it was run: (§1)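 Parasite proliferation within erythrocytes, 72 h exposure. Endpoint: SYBR Green I fluorescence after overnight lysis at room temperature. Controls: 0.29 uM artemisinin, DMSO.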
# P94_40 = experiment: as above; details: P. falciparum in erythrocytes, SYBR Green DNA, 72 h; series mostly up to 28.7 µM
# How it was run: as §1
# PAD = experiment: as above; details: P. falciparum in erythrocytes, SYBR Green DNA, 72 h; series mostly up to 28.7 µM
# How it was run: as §1
# PC15 = experiment: as above; details: P. falciparum in erythrocytes, SYBR Green DNA, 72 h; series mostly up to 28.7 µM
# How it was run: as §1
# PC26 = experiment: as above; details: P. falciparum in erythrocytes, SYBR Green DNA, 72 h; series mostly up to 28.7 µM
# How it was run: as §1
# PC49 = experiment: as above; details: P. falciparum in erythrocytes, SYBR Green DNA, 72 h; series mostly up to 28.7 µM
# How it was run: as §1
# SC27B = experiment: as above; details: P. falciparum in erythrocytes, SYBR Green DNA, 72 h; series mostly up to 28.7 µM
# How it was run: as §1
# TAB109 = experiment: as above; details: P. falciparum in erythrocytes, SYBR Green DNA, 72 h; series mostly up to 28.7 µM
# How it was run: as §1
# TAB113 = experiment: as above; details: P. falciparum in erythrocytes, SYBR Green DNA, 72 h; series mostly up to 28.7 µM
# How it was run: as §1
# TAB165 = experiment: as above; details: P. falciparum in erythrocytes, SYBR Green DNA, 72 h; series mostly up to 28.7 µM
# How it was run: as §1
# W2 = experiment: as above; details: P. falciparum in erythrocytes, SYBR Green DNA, 72 h; series mostly up to 28.7 µM
# How it was run: as §1
# CRL-7250 = normal cell line; experiment: Cytotoxic Profiling of Annotated Libraries Using Quantitative High-Throughput Screening (AID 1296008); details: Five cell lines viability, CellTiter-Glo ATP luminescence, 48-72 h; max response: active compounds read low
# How it was run: (§2)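 Compounds were pin-transferred onto cells and incubated 48 or 72 hr at 37 degree Celsius, 95% humidity. CellTiter-Glo was added, plates sat 10 min at room temperature, then ATP-coupled luminescence was imaged as the viability read-out.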
# HEK293 = experiment: as above; details: Five cell lines viability, CellTiter-Glo ATP luminescence, 48-72 h; max response: active compounds read low
# How it was run: as §2
# HaCat [1] = experiment: as above; details: Five cell lines viability, CellTiter-Glo ATP luminescence, 48-72 h; max response: active compounds read low
# How it was run: as §2
# KB-3-1 = experiment: as above; details: Five cell lines viability, CellTiter-Glo ATP luminescence, 48-72 h; max response: active compounds read low
# How it was run: as §2
# NIH3T3 = experiment: as above; details: Five cell lines viability, CellTiter-Glo ATP luminescence, 48-72 h; max response: active compounds read low
# How it was run: as §2
# HACAT [2] = experiment: qHTS assay to identify novel small-molecules to repurpose for Merkel cell carcinoma treatment (AID 1296009); details: MCC and control cell lines, CellTiter-Glo viability, 72 h; at 44.8 µM (top of the series) unless noted
# How it was run: (§3)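 qHTS format: cells treated with library compounds in DMSO across 8 (NPC) or 11 (MIPE) concentrations. Readout after 72 hr at 37 degree celsius was CellTiter-Glo luminescence.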
# MCC-13 = experiment: as above; details: MCC and control cell lines, CellTiter-Glo viability, 72 h; series mostly up to 46 µM
# How it was run: as §3
# MCC-26 = experiment: as above; details: MCC and control cell lines, CellTiter-Glo viability, 72 h; series mostly up to 46 µM
# How it was run: as §3
# HEK293T = experiment: as above; details: MCC and control cell lines, CellTiter-Glo viability, 72 h; at 44.8 µM (top of the series) unless noted
# How it was run: as §3
# Note: nearly all actives have a fitted effect of over 60% in size.
# Potency is the fitted concentration of half-maximal effect.
smiles,measurement,setting,value
CCOCC(O)COc1ccc(NC(=O)CC[S+](C)C)cc1 (stereo not drawn),Potency,P93_24,inactive
same,Potency,P94_40,inactive
same,Potency,PAD,inactive
same,Potency,PC15,inactive
same,Potency,PC26,inactive
same,Potency,PC49,inactive
same,Potency,SC27B,inactive
same,Potency,TAB109,inactive
same,Potency,TAB113,inactive
same,Potency,TAB165,inactive
same,Potency,W2,inactive
same,max response,CRL-7250,-11.9% and -0.62%
same,max response,HEK293,-1.76% and 3.69%
same,max response,HaCat [1],4.61%
same,outcome,HaCat [1],inactive
same,max response,KB-3-1,-5.04%
same,outcome,KB-3-1,inactive
same,max response,NIH3T3,4.96% and 4.72%
same,outcome,HACAT [2],inactive
same,Potency,MCC-13,inactive
COc1c(N2CCNC(C)C2)c(F)cc2c(=O)c(C(=O)O)cn(C3CC3)c12 (stereo not drawn),Potency,P93_24,inactive
same,Potency,P94_40,inactive
same,Potency,PAD,inactive
same,Potency,PC15,inactive
same,Potency,PC26,inactive
same,Potency,PC49,inactive
same,Potency,SC27B,inactive
same,Potency,TAB113,inactive
same,Potency,TAB165,inactive
same,Potency,W2,inactive
same,max response,CRL-7250,-3.69%
same,max response,HEK293,-24.5%
same,outcome,HaCat [1],inactive
same,max response,KB-3-1,0.558%
same,outcome,KB-3-1,inactive
same,max response,NIH3T3,-3.19%
same,outcome,NIH3T3,inactive
same,outcome,HACAT [2],inactive
same,Potency,MCC-13,inactive
same,Potency,MCC-26,inactive
CCN[C@H]1C[C@H](C)S(=O)(=O)c2sc(S(N)(=O)=O)cc21,max response,CRL-7250,-1.48% and 1.03%
same,max response,HEK293,-5.09%
same,outcome,HEK293,inactive
same,max response,HaCat [1],-6.44%
same,outcome,HaCat [1],inactive
same,max response,KB-3-1,1.27% and -0.756%
same,max response,NIH3T3,0.236% and 2.34%
same,outcome,HACAT [2],inactive
same,outcome,HEK293T,inactive
same,Potency,MCC-13,inactive
CCOc1cc(N)c(Cl)cc1C(=O)NCC1CN(Cc2ccc(F)cc2)CCO1 (stereo not drawn),Potency,P93_24,6.31 µM (active)
same,Potency,P94_40,11.2 µM (active)
same,Potency,PAD,11.2 µM (active)
same,Potency,SC27B,8.91 µM (active)
same,Potency,TAB109,10 µM (active)
same,Potency,TAB113,14.1 µM (active)
same,Potency,TAB165,6.31 µM (active)
same,Potency,W2,7.57 µM (active)
same,outcome,CRL-7250,inactive
same,outcome,HEK293,inactive
same,max response,HaCat [1],-10.3%
same,outcome,HaCat [1],inactive
same,max response,KB-3-1,4.82% and -2.19%
same,max response,NIH3T3,1.17%
same,outcome,NIH3T3,inactive
same,outcome,HACAT [2],inactive
same,outcome,HEK293T,inactive
same,Potency,MCC-13,inactive
CCOC(=O)c1ccc(OC(=O)CCCCCN=C(N)N)cc1,Potency,P94_40,inactive
same,Potency,PC49,inactive
same,Potency,SC27B,inactive
same,max response,CRL-7250,1.52%
same,outcome,CRL-7250,inactive
same,max response,HaCat [1],4.21%
same,outcome,HaCat [1],inactive
same,max response,KB-3-1,1.69% and -0.41%
same,outcome,NIH3T3,inactive
same,outcome,HACAT [2],inactive
same,outcome,HEK293T,inactive
same,Potency,MCC-13,inactive
same,Potency,MCC-26,inactive
COc1ccc(-c2ccc3cc(C(=O)O)ccc3c2)cc1C12CC3CC(CC(C3)C1)C2,Potency,P93_24,inactive
same,Potency,P94_40,inactive
same,Potency,PAD,inactive
same,Potency,PC15,inactive
same,Potency,PC26,inactive
same,Potency,PC49,inactive
same,Potency,SC27B,inactive
same,Potency,TAB109,inactive
same,Potency,TAB113,inactive
same,Potency,TAB165,inactive
same,max response,CRL-7250,1.82% and 2%
same,max response,HEK293,3.2%
same,max response,HaCat [1],-4.15%
same,outcome,HaCat [1],inactive
same,max response,KB-3-1,-1.55%
same,outcome,KB-3-1,inactive
same,max response,NIH3T3,4.1%
same,outcome,NIH3T3,inactive
same,outcome,HACAT [2],inactive
same,Potency,MCC-13,inactive
COC(c1ccccc1)(c1ccccc1)[C@H](Oc1nc(C)cc(C)n1)C(=O)O,outcome,CRL-7250,inactive
same,max response,HEK293,-24.1% and 3.62%
same,max response,HaCat [1],-18.5% and -6.09%
same,max response,KB-3-1,0.37%
same,outcome,KB-3-1,inactive
same,max response,NIH3T3,-19.9%
same,outcome,NIH3T3,inactive
same,Potency,MCC-13,inactive
same,Potency,MCC-26,inactive
Nc1nc(N)nc(-c2cc(Cl)ccc2Cl)n1,Potency,P93_24,inactive
same,Potency,P94_40,inactive
same,Potency,PAD,inactive
same,Potency,PC15,inactive
same,Potency,PC26,inactive
same,Potency,PC49,inactive
same,Potency,SC27B,inactive
same,Potency,TAB109,inactive
same,Potency,TAB113,inactive
same,Potency,TAB165,inactive
same,Potency,W2,inactive
same,max response,CRL-7250,-4.29% and -4.54%
same,max response,HEK293,-8.28% and -2.53%
same,max response,HaCat [1],-21.1% and 4.26%
same,max response,KB-3-1,-7.71%
same,max response,NIH3T3,-1.04% and -13.6%
same,Potency,MCC-13,inactive
same,Potency,MCC-26,inactive
CC[C@H](C)C(=O)O[C@H]1C[C@@H](C)C=C2C=C[C@H](C)[C@H](CC[C@@H]3C[C@@H](O)CC(=O)O3)[C@H]21,Potency,P93_24,inactive
same,Potency,P94_40,inactive
same,Potency,PAD,inactive
same,Potency,PC15,inactive
same,Potency,PC26,inactive
same,Potency,PC49,inactive
same,Potency,SC27B,inactive
same,Potency,TAB109,inactive
same,Potency,TAB113,inactive
same,Potency,TAB165,inactive
same,Potency,CRL-7250,2.66 µM (active) and 13.2 µM (active) and 3.17 µM (active)
same,max response,HEK293,-37.5%
same,Potency,HaCat [1],11.8 µM (active)
same,max response,NIH3T3,-16.3%
same,Potency,MCC-13,21.1 µM (active)
same,Potency,MCC-26,inactive
COC(=O)Nc1nc2ccc(Sc3ccccc3)cc2[nH]1,Potency,P93_24,inactive
same,Potency,P94_40,inactive
same,Potency,PAD,inactive
same,Potency,PC15,inactive
same,Potency,PC26,inactive
same,Potency,PC49,inactive
same,Potency,SC27B,inactive
same,Potency,TAB109,inactive
same,Potency,TAB113,inactive
same,Potency,TAB165,inactive
same,Potency,W2,inactive
same,Potency,CRL-7250,2.37 µM (active)
same,Potency,HEK293,473 nM (active) and 1.32 µM (active)
same,max response,HaCat [1],-7.21%
same,Potency,KB-3-1,1.66 µM (active)
same,Potency,NIH3T3,0.668 µM (active)
Cc1oc(=O)oc1CN1CCN(c2cc3c(cc2F)c(=O)c(C(=O)O)c2n3C(C)S2)CC1 (stereo not drawn),Potency,P93_24,5.01 µM (active)
same,Potency,P94_40,7.94 µM (active)
same,Potency,PC49,inactive
same,Potency,SC27B,8.91 µM (active)
same,Potency,TAB109,4.47 µM (active)
same,Potency,TAB113,7.94 µM (active)
same,Potency,TAB165,5.01 µM (active)
same,Potency,W2,4.78 µM (active)
same,max response,CRL-7250,-3.57% and 1.83%
same,max response,HEK293,0.387% and 0.715%
same,outcome,HaCat [1],inactive
same,max response,KB-3-1,23.6%
same,outcome,KB-3-1,inactive
same,max response,NIH3T3,-0.29%
same,outcome,NIH3T3,inactive
same,outcome,HACAT [2],inactive
same,Potency,MCC-13,inactive
same,Potency,MCC-26,inactive
